PubChem BioAssay AID504692 (The Scripps Research Institute Molecular Screening Center, 2011)
The campaign covered roughly 340,000 compounds. About 2,000 (0.59%) were called active. No stated cut-off is given here; in the data, active means activation mostly above about 9.5% (no sharp cut-off); inactive means mostly below about 7.6%. Many of the other results were omitted from the sample, so actives are more common in it than they were.

Each compound was assayed against 5-hydroxytryptamine receptor 5A (Homo sapiens) (UniProt P47898) (assay: HTR5A agonists in luminescence cell assay, primary screen, counter-screen for OPRM1-OPRD1 heterodimer agonist project, full-deck HTS (AID 504692;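 further: 0% = cells with vehicle only and 100% = reference agonist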)). Conditions: cell-based, at 9.3 µM, active compounds read high.
Sequence of 5-hydroxytryptamine receptor 5A (Homo sapiens) (P47898 whole entry, looked up): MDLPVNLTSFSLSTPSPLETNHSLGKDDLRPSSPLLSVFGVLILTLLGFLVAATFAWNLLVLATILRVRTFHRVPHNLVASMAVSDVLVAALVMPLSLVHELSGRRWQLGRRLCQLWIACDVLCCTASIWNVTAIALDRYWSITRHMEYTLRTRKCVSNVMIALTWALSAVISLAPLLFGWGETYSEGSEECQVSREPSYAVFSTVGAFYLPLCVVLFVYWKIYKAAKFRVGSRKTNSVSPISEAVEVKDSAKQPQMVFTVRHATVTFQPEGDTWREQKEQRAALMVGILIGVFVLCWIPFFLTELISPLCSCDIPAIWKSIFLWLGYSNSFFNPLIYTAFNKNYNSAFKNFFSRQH

Compound	activation
CCOC(=O)CNC(=O)CSc1nnc(-c2cccc(OC)c2)n1CC	1.82% (inactive)
O=C(O[C@H]1[C@H](Cc2ccccc2)NS(=O)(=O)[C@H]2C[C@@H]3C=C[C@]12O3)c1ccc([N+](=O)[O-])cc1	-6.9% (inactive)
CCCN(CCc1ccccc1)C1CCc2c(O)cccc2C1 (stereo not drawn)	24.5% (active)
COc1ccc(C(=O)NC(C)c2nccs2)cc1OC1CCN(C(C)C)CC1 (stereo not drawn)	0.03% (inactive)
CCC1(C)NC(=O)N(CC(=O)N2CCN(c3cccc(Cl)c3)CC2)C1=O (stereo not drawn)	0.94% (inactive)
O=C(CSc1nncs1)NC1CCCc2ccccc21 (stereo not drawn)	-2.59% (inactive)
CCOC(=O)c1ccccc1NS(=O)(=O)c1c(C)nc2sccn2c1=O	-1.95% (inactive)
CC(=O)c1c(C)[nH]c(C(=O)OCC(=O)NCCC(C)C)c1C	-1.47% (inactive)
COC(=O)c1c(NC(=O)C2CC(C)=C(C)CC2C(=O)O)sc2c1CCCCC2 (stereo not drawn)	5.77% (inactive)
COc1ccc(N(CC(=O)NC2CCCC2)C(=O)CS(=O)CC(=O)Nc2ccc3c(c2)OCO3)cc1 (stereo not drawn)	1.5% (inactive)
COc1cccc2cc(-c3cc(=O)oc4cc(C)c(O)cc34)oc12	1.11% (inactive)
N#Cc1c(C(F)(F)F)cc(-c2ccc(Cl)cc2)nc1SCC(=O)O	-1.06% (inactive)
CC(=O)Nc1ccc(S(=O)(=O)NC(C)C(=O)OCC(=O)NC2CCCC2)cc1 (stereo not drawn)	3.96% (inactive)
O=C1COc2ccc(C(=O)COC(=O)C3CC(O)CN3S(=O)(=O)c3ccc(Cl)cc3)cc2N1 (stereo not drawn)	2.08% (inactive)
O=C(CC(Cc1ccccc1)C(=O)O)NCCc1ccc2c(c1)OCO2 (stereo not drawn)	0.52% (inactive)
Cc1cc(C(C)(C)C)oc1C(=O)N(CC(=O)NC1CCCC1)Cc1ccc(Cl)cc1	2.84% (inactive)
Cc1ccc(Cn2c(SCC(=O)N/N=C/c3ccccc3OCC(=O)O)nc3ccccc32)cc1	13.2% (active)
C/C(=N\NS(=O)(=O)c1cccc([N+](=O)[O-])c1)c1cc2ccccc2o1	11.2% (active)
NC(=O)C1(N2CCCCC2)CCN(C2CC(=O)N(Cc3ccc(N4CCCC4=O)cc3)C2=O)CC1 (stereo not drawn)	1.47% (inactive)
O=C(NCc1ccccc1)C(=O)NCC1OCCN1S(=O)(=O)c1ccc(Br)cc1 (stereo not drawn)	5.82% (inactive)
O=C(NCCCO)c1cc2c([nH]c3ccccc32)c(-c2ccc(F)cc2)n1	1.16% (inactive)
COc1ccc(C(=O)NCc2ccc(Cl)cc2)cc1S(=O)(=O)N1CCCC1	-0.47% (inactive)
Oc1[nH]c2ccccc2c1N=Nc1c(F)c(F)c(F)c(F)c1F	4.3% (inactive)
CCOC(=O)C1CSC(CC(=O)Nc2ccc(OCC)cc2)C(=O)N1 (stereo not drawn)	-5.17% (inactive)

Compound	activation
Cc1ccc(NC(=S)NC(NC(=O)Cc2cccc3ccccc23)C(Cl)(Cl)Cl)cc1 (stereo not drawn)	26.7% (active)
COc1ccccc1C(=O)Nc1cccc(C(=O)N2CCOCC2)c1	3.58% (inactive)
CCOC(=O)CC1=CC(=O)Nc2ccccc2N1	6.62% (inactive)
COc1ccc(Cl)cc1NC(=O)C(C)N1CCc2ccccc21 (stereo not drawn)	1.38% (inactive)
Cc1ccc(-n2c(=O)cc(N3CCN(Cc4ccccc4)CC3)[nH]c2=O)cc1	7.71% (inactive)
O=C(COC(=O)CCCNC(=O)c1ccc(Cl)cc1)Nc1cc(Cl)ccc1Cl	7.08% (inactive)
O=C(Nc1ccc2oc(-c3ccccc3F)nc2c1)c1ccco1	0.88% (inactive)
CCOc1ccc(NC(=O)c2cc(C)nc3ccccc23)cc1	6.43% (inactive)
NC(=O)c1ncn([C@@H]2O[C@H](CNCc3cnc(N4CCOCC4)s3)[C@@H](O)[C@H]2O)n1	-1.96% (inactive)
COc1ccc(C2C(C(C)=O)=C(O)C(=O)N2CCc2c[nH]c3ccccc23)cc1 (stereo not drawn)	1.98% (inactive)
CCN(CC)S(=O)(=O)c1cccc(NC(=O)c2ccc(S(=O)(=O)N3CCCC3)cc2)c1	13.2% (active)
COC(=O)c1cc(C(=O)OCC(=O)Nc2cc(C)on2)cc([N+](=O)[O-])c1	14.7% (active)
COC(=O)c1cc(S(=O)(=O)N2CCN(c3cc(C)ccc3C)CC2)c[nH]1	14.8% (active)
O=C(NCc1cc(F)cc(C(F)(F)F)c1)C1CCC(=O)N(C2CCCC2)C1 (stereo not drawn)	2.09% (inactive)
Cc1cc(C)cc(C(=O)N(CCc2ccccc2)C2=CC3CCC(C2)N3C)c1 (stereo not drawn)	7.8% (inactive)
CCOC(=O)[C@H]1CCC[C@@H](NS(=O)(=O)c2ccc(NC(C)=O)cc2)C1	12.5% (active)
CC(=O)NCCC(=O)Nc1cc(S(=O)(=O)N2CCOCC2)ccc1N1CCOCC1	-0.71% (inactive)
O=C(N/N=C\c1ccc(Br)cc1)c1ccc(Cn2cccn2)o1	0.84% (inactive)
CC(C)OC(=O)c1sc2nc3c(cc2c1N)C(=O)CCC3	5.9% (inactive)
Cc1cccc(C)c1OC(=O)CSc1nnc(-c2ccccc2)o1	11% (active)
CCc1ccc(CNC(=O)C2CCN(c3nnc(C)c4c(C)n(-c5ccc(C)cc5)nc34)CC2)cc1	11.9% (active)
CC1(C)Cc2cccc(OCC(=O)NCc3ccccc3)c2O1	0.71% (inactive)
O=C(NC1(C(F)(F)F)N=C2SCCN2C1=O)c1ccco1 (stereo not drawn)	3.99% (inactive)
CCOc1cc(N2CCOCC2)c(OCC)cc1NC(=O)C1=NN(c2cccc(C)c2)C(=O)CC1	11.3% (inactive)

Compound	activation
COc1c(O)cc2oc(-c3ccc(O)c(O)c3)cc(=O)c2c1O	-1.01% (inactive)
COc1cc(SC#N)ccc1N=Cc1c(C)[nH]n(-c2ccc(C)cc2)c1=O	11.4% (active)
CC(=O)c1c(C)[nH]c(C(=O)OCC(=O)Nc2c(C)cccc2C)c1C	17.5% (active)
CCOC(=O)N1CCC(Nc2c(NCCCN3CCN(c4ccc(OC)cc4)CC3)c(=O)c2=O)CC1	-0.13% (inactive)
CCn1nnc(NC(=O)c2cc(Cl)c(OC)c(Cl)c2)n1	-6.18% (inactive)
COc1ccc(-n2nc3c(N4CCC(C(=O)NCc5ccccc5)CC4)nnc(C)c3c2C)cc1	-1.31% (inactive)
CCOc1ccc(CCNC(=O)C(CC)n2nc(C)n3c(cc4sccc43)c2=O)cc1OCC (stereo not drawn)	8.13% (inactive)
CCCOc1ccc(/C=N/NC(=O)C2CC2)c(OCCC)c1	4.85% (inactive)
COc1ccc(S(=O)(=O)Nc2cc(C)on2)cc1NC(C)=O	1.04% (inactive)
COc1ccc(C2CC(c3cccs3)=Nc3ccccc3S2)cc1OC (stereo not drawn)	0.29% (inactive)
CCCCCCCCCCOC(=O)Cn1c(COc2cccc(OC)c2)[n+](C)c2ccccc21	13.7% (active)
O=C(c1cccnc1)N(Cc1ccccc1)C(=O)c1cccnc1	5.83% (inactive)
O=C(c1cnc(Cl)c(Cl)c1)N1CCN(S(=O)(=O)c2ccc(F)cc2)CC1	-1.02% (inactive)
O=C(NC1CCCC1)c1cc(-c2ccccc2)on1	-5.2% (inactive)
CN(Cc1cccnc1)C(=O)c1cc(COc2ccc3ncccc3c2)on1	11.7% (active)
CCC(=O)Nc1ccc(C(=O)Nc2cc(C)on2)cc1	6.16% (inactive)
CCOc1ncccc1C(=O)Nc1ccc2c(c1)OCCO2	0.83% (inactive)
CCN(CC)CCNC(=O)c1ccc(NC(=O)c2cc(-c3ccncc3)nc3ccccc23)cc1	2.22% (inactive)
O=C(C1CCCO1)N1CCN(S(=O)(=O)c2ccc(Br)cc2)CC1 (stereo not drawn)	1.59% (inactive)
CN(CC(=O)Nc1ccc(F)cc1)CC(=O)Nc1ccc(Cl)c(S(=O)(=O)N2CCOCC2)c1	5.23% (inactive)
O=C(c1ccc(Oc2ccc(Cl)cc2)c([N+](=O)[O-])c1)N1CCCC1	11% (active)
CCOC(=O)CSc1nc2ccc(C)cc2n2cnnc12	-0.67% (inactive)
CN(CCc1ccccc1)c1ccc([N+](=O)[O-])cn1	2.92% (inactive)
COc1ccc(C/C(N)=N/OC(=O)c2ccco2)cc1OC	1.65% (inactive)

Compound	activation
N#CCCN(C(=O)COC(=O)c1ccc(S(=O)(=O)N2CCCCCC2)cc1)c1ccccc1	-3.52% (inactive)
CC1C(=O)N(Cc2ccccc2)c2ccccc2N1C(=O)c1ccccc1 (stereo not drawn)	0.41% (inactive)
COc1ccc(Cl)cc1NC(=O)CN(C)C(=O)c1cc(-c2cccs2)nn1-c1ccccc1	-7.03% (inactive)
Cc1cccc(N2CCN(C(C)C(=O)N3CCc4ccccc43)CC2)c1C (stereo not drawn)	7.68% (inactive)
Cc1noc(C)c1S(=O)(=O)Nc1cc(C(F)(F)F)ccc1N1CCOCC1	-0.69% (inactive)
COc1ccccc1CNS(=O)(=O)CC12CCC(CC1=O)C2(C)C (stereo not drawn)	-5.29% (inactive)
COC(=O)c1c(-c2ccsc2)oc2ccc(-c3cc(OC)c(OC)c(OC)c3)cc12	6.62% (inactive)
COc1ccc(C(=O)Nc2cccc(NC(=O)c3ccc(OC)cc3OC)n2)c(OC)c1	13.4% (active)
CC(=O)Nc1ccc(S(=O)(=O)N2CCn3cccc3C2C)cc1 (stereo not drawn)	-2.82% (inactive)
COC(=O)c1c(CCl)noc1C(=O)NC(C)C	2.61% (inactive)
CN(c1ccccc1)S(=O)(=O)c1cc(C(=O)N2CCN(c3ncccn3)CC2)ccc1Cl	15.4% (active)
CC(C)(C)n1ncc2c(=O)n(Cc3ccc(Cl)cc3)cnc21	3.5% (inactive)
O=S(=O)(NCc1cccnc1)c1ccc(Cl)nc1	-5.88% (inactive)
Cc1ccc(C)c(N2CCN(S(=O)(=O)c3c(C)[nH]c(C)c3C(=O)N3CCCC3)CC2)c1	0.83% (inactive)
CC(=O)Nc1ccc(C(=O)Nc2cccc(S(=O)(=O)NC3=NCCC3)c2)cc1	1.89% (inactive)
Cc1c(C(=O)OCC(=O)N(CCC#N)c2ccccc2)oc2c1ccc1ccccc12	53% (active)
O=C(Cc1ccc(Br)cc1)N1CCN(c2ccccn2)CC1	0.82% (inactive)
CCc1nnc(NC(=O)CSCc2cc(=O)n3cc(C)sc3n2)s1	-1% (inactive)
Cc1ccc(C(=O)O/N=C(\N)c2ccccn2)cc1Cl	4.33% (inactive)
COc1ccc(/C=C2/CCCc3ccccc3C2=O)cc1	-2.8% (inactive)
O=S(=O)(Nc1ccccc1)c1ccc(NS(=O)(=O)c2cccs2)cc1	9.34% (active)
